IL-1B inflam inh: inflammasome signaling inhibition, IL-1 beta readout; THP-1 LPS/ATP IL-1B secretion, AlphaLISA, 16 h; hits give low values; activity change, % at 57.5 µM; actives 4.7% (n = 360,000); AID 743279; in the data active = activity change below about -50%; inconclusive = mostly about -30% to -49%; also: % is scaled to controls: 0 for no effect and ±100 for the full control effect
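Secreted IL-1B measured by AlphaLISA bead assay after 16 h compound exposure of THP-1 cells; compounds (final up to 57.5 uM) added 1 h before LPS (250 ng/mL) and ATP (1.25 mM) stimulation; lower signal means less secretion.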
HepG2 tox: kills HepG2 cells in TGF-b inhibitor counter-screen | AID 588856 | HepG2 CAGA-GFP viability, ATP luminescence, 18 h | actives 0.76% (n = 410,000) | Potency, µM (series often up to 46.1 µM), inactives show at the top dose activity change, negative = cytotoxicity, usual class: cytotoxic; also: potency is read from the fitted curve at half-maximal effect
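HepG2 CAGA-GFP cells (1000/well, DMEM with 1% FBS) received compound, then TGF-beta at 500 pg/mL final, and were incubated 18 hours at 37 degrees C. Viability was read by CellTiter-Glo luminescence. Media-only wells were set as complete cell-killing and DMSO as no toxicity.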
TDP1 block: TDP1 (human) enzyme inhibition; Q9NUW8; recombinant TDP1, AlphaScreen DNA substrate cleavage; Potency, µM (highest dose often 130 µM), inactives show top-dose activity change, negative = inhibition, usual class: inhibitors; actives 0.28% (n = 350,000); AID 485290; also: potency is read from the fitted curve at half-maximal effect; % is scaled to controls: 0 for no effect and ±100 for the full control effect; nearly all actives have a fitted effect of over 40% in size
Target sequence (Q9NUW8 whole entry, looked up): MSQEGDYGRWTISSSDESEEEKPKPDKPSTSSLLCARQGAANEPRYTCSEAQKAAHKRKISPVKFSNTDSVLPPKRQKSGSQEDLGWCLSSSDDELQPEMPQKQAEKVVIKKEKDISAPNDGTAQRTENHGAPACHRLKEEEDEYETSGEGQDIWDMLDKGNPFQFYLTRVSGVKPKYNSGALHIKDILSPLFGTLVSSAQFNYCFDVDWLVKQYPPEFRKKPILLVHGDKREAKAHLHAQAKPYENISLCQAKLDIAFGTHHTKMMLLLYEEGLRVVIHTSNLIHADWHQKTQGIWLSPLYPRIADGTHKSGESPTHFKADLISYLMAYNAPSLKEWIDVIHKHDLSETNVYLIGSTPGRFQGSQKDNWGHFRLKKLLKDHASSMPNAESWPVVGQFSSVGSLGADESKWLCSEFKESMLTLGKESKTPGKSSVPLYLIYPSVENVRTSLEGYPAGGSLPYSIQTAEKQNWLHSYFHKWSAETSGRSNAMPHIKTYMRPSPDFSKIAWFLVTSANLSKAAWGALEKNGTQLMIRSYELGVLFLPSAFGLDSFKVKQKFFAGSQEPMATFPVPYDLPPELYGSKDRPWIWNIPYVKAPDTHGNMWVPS
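Steps: enzyme plus compound, 15 min RT; add biotin/phosphotyrosine-FITC oligonucleotide (15 nM final), react 5 min; add donor/acceptor beads (10 ug/ml final), 10 min; read AlphaScreen. Tdp1 at 1 nM final.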
DT40 TDP1 no CPT: qHTS for Inhibitors of human tyrosyl-DNA phosphodiesterase 1 (TDP1): qHTS in cells in absence of CPT | DT40 Tdp1-/- hTDP1 cells, no CPT, ATP luminescence, 48 h | Potency, µM (doses to about 46.2 µM), inactives show at the highest dose activity change, negative = growth inhibition, actives largely listed as inhibitors | actives 15% (n = 420,000) | AID 686978, 2013; also: potency is read from the fitted curve at half-maximal effect; % is scaled to controls: 0 for no effect and ±100 for the full control effect; nearly all actives have a fitted effect of over 55% in size
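Chicken DT40 Tdp1-/- cells complemented with human TDP1, screened without camptothecin (DMSO vehicle only), 400 cells/well. Compounds pin-transferred, cells incubated at 37 °C for at least 48 hr. Growth read as ATP-dependent luminescence (CellTiter-Glo, 30 min at RT).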
TGFb SMAD3 inh: TGF-b pathway inhibition; HepG2 CAGA-GFP TGF-b/SMAD3 reporter, GFP fluorescence, 18 h; TGF-beta stimulated, 500 pg/mL final; Potency, µM (titrated, usually from 46.1 µM), without a hit: at the top dose activity, negative = inhibition, usual class: inhibitors; actives 1.2% (n = 410,000); also: potency is read from the fitted curve at half-maximal effect; % is scaled to controls: 0 for no effect and ±100 for the full control effect; nearly all actives have a fitted effect of over 65% in size
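HEPG2 CAGA-GFP cells (1000/well, DMEM with 1% FBS) were pre-incubated 2 h at 37 degrees C, given compound by pin tool, then stimulated with TGF-beta at 500 pg/mL final for 18 h before per-cell GFP fluorescence imaging.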
DT40 TDP1 CPT: DT40-hTDP1 cell growth loss with CPT | chicken DT40 Tdp1-/-;hTDP1 cells + 20 nM CPT, ATP luminescence, 48 h | actives 12% (n = 420,000) | AID 686979 | Potency, µM (highest dose often 46.2 µM), for inactives: at the highest dose activity change, negative = growth inhibition, most hits filed as inhibitors; also: potency is read from the fitted curve at half-maximal effect; % is scaled to controls: 0 for no effect and ±100 for the full control effect; nearly all actives have a fitted effect of over 55% in size
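Chicken DT40 Tdp1-/- cells complemented with human TDP1, 400 cells/well, exposed to compounds plus 20 nM camptothecin for at least 48 h at 37 C; viability read as ATP content by CellTiter-Glo luminescence.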
Numbers without * were called inactive; ? = inconclusive; . = not tested or not shown; [ ] = remark or other dose. Rows were chosen to be rich in hits. Some 19% of all compounds tested hit in one or more screens of this group. Unless noted, calls follow the shape of the dose curve; as a rule, active = well fitted curve in the direction sought with a large enough effect; inconclusive = small, poorly fitted or top-dose-only effect, or another doubt; inactive = no such curve, though single readings can be large; an effect the other way counts as inactive or inconclusive.

SMILES | IL-1B inflam inh | HepG2 tox | TDP1 block | DT40 TDP1 no CPT | TGFb SMAD3 inh | DT40 TDP1 CPT
C[N+](C)(C)CC1CCCc2ccccc2C1=O (stereo not drawn) | -11 | -7% | . | 2.6µM* | ? | 2.9µM*
CCCC(=O)O[C@@H]1[C@@H](C)[C@@]2(O)[C@@H](C=C(CO)C[C@@]3(O)C(=O)C(C)=C[C@@H]23)[C@@H]2C(C)(C)[C@]12OC(=O)CCC | . | . | 9% | . | . | .
O=C1c2ccccc2-n2nnc(-c3ccccc3)c2C2c3ccccc3CCN12 (stereo not drawn) | 52 | -15% | . | 7.3µM* | -20% | 16µM*
OCC1OC(n2cnc3c(Cl)ncnc32)C(O)C1O (stereo not drawn) | . | . | 4% | 4.6µM* | . | 9.2µM*
COC(=O)C1C(O)C(C)C(O)C(C)/C=C\C=C(/C)C(=O)Nc2c(C)c(OC(C)=O)c3c(c2O)C(=O)C(C)=C2OCOC(=C23)/C(C)=C/C(C)(O)C(O)C(C)C1O (stereo not drawn) | -10 | 0% | 4% | 1% | ? | -24%
CC[C@H]1CN(C)C[C@@]2(C(=O)OC)Cc3c([nH]c4ccccc34)C(=O)C[C@@H]12 | 5 | 7% | . | 13% | -1% | 13%
O=C(NCC1=C(c2cccc3ccccc23)C[C@@H]2CC[C@H]1N2Cc1ccco1)c1ccncc1 | -19 | -28% | . | 26µM* | -15% | 23µM*
COC(=O)C12C/C=C\Cc3ccccc3[C@@H]1CNC2=O (stereo partly drawn) | . | . | 7% | . | . | .
CC(C)(C)c1ccc(C(=O)Nc2ccc(Cl)cc2C(=O)c2ccccc2)cc1 | . | -22% | -1%[12.3 µM] | -9% | ? | 7%
CC(=O)c1cccc(OCC(=O)N2CCN(CC(=O)Nc3cccc(F)c3)CC2)c1 | -11 | 9% | 0% | ? | 26% | -5%
COc1ccc(NC(=O)Cn2c(=O)c3cccn3c3ccccc32)cc1Cl | . | 0% | 4% | ? | -7% | ?
CCCCn1nnnc1C(CCSC)N1CCC(n2c(=O)[nH]c3ccccc32)CC1 (stereo not drawn) | -4 | -26% | . | 9.2µM* | -34% | 12µM*
O=C1/C(=C\c2ccccc2)C[C@@]2(O)[C@H]3Cc4ccc(O)c5c4[C@@]2(CCN3CC2CC2)[C@@H]1O5 | . | . | 13% | 2.7µM* | . | 2.4µM*
C/C(=C\[C@@H](N)C(=O)O)CP(=O)(O)O | . | . | -9%[56.1 µM] | -14% | . | 16%
Clc1nc(Cl)nc(Nc2ccccc2Cl)n1 | . | . | 6% | . | . | .
CC(C)NCC(O)COc1cccc2[nH]ccc12 (stereo not drawn) | . | . | 9% | -19% | . | ?
CCCNC(=O)c1c(N)n(CC2CCCO2)c2nc3ccccc3nc12 (stereo not drawn) | -27 | -16% | 0% | 21µM* | 4% | ?
O=C(c1cnccn1)N1CCC2(CC1)CN(Cc1ccncc1)C2 | . | . | . | -10% | . | 6%
CCN(CC)C(=O)/C(Cl)=C(\C)OP(=O)(OC)OC | . | . | -2% | -3% | . | -4%
COc1ccc(N2C(=O)NC(=O)/C(=C/c3ccc([N+](=O)[O-])s3)C2=O)cc1 | 0 | 5% | -2% | 6.5µM* | -23% | 15µM*
O=C1NC(=O)N(CCc2ccc(F)cc2)C(=O)/C1=C/c1cccs1 | -97* | -18% | 0% | 16µM* | 5% | 16µM*
COc1ccc(C(c2nnnn2-c2ccc3c(c2)OCCO3)N2CCC(n3c(=O)[nH]c4ccccc43)CC2)cc1 (stereo not drawn) | ? | -2% | . | 16µM* | ? | ?
O=C(C[n+]1ccn(CCCNP2(=O)C=C(c3ccccc3)OC(c3ccccc3)=C2)c1)c1ccccc1 | -55* | -24% | 2% | ? | 1% | ?
CCOc1ccc(N2C(=O)NC(=O)/C(=C\c3ccc(N4CCOCC4)cc3C)C2=O)cc1 | 15 | -24% | 2% | ? | -12% | -12%
O=C1NC(=S)NC(=O)C1=Cc1ccc2c(c1)CCN2CCCCl | 12 | -7% | . | 15µM* | -7% | ?
CC(C)OC(=O)c1c(N)n(CC2CCCO2)c2nc3ccccc3nc12 (stereo not drawn) | -17 | -22% | 3% | ? | -39% | ?
O=c1[nH]c2ccccc2n1C1CCN(C(CCc2ccccc2)c2nnnn2-c2ccc3c(c2)OCCO3)CC1 (stereo not drawn) | ? | -18% | . | 2.9µM* | ? | 3.7µM*
COc1ccccc1N1C(=O)NC(=O)/C(=C/c2ccc([N+](=O)[O-])s2)C1=O | -62* | 11% | -5% | 15µM* | ? | 8.2µM*

Assay outcomes as filed in PubChem BioAssay.
